Assay [1] is described as follows: Tanguay_ZF_120hpf_MUSC: Oregon State University Tanguay Lab 120 Hour Post-fertilization zebrafish Assay for Muscle Malformation (AID 2284401). The procedure, abridged: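 Scored as a binary brightfield endpoint at 120 hpf, fitted versus DMSO. Single dechorionated wild-type (Tropical 5D) zebrafish embryos per well, statically exposed at 28C from 6 hpf onward with final DMSO 0.64%.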

The nature of assay [2]: CCTE_Shafer_MEA_dev_firing_rate_mean: CCTE's Neural Network Formation Assay for Mean Firing Rate, Shafer Lab (AID 2284031).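 Further: curve fitted for loss of firing so AC50 reflects decreased mean firing rate.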 The procedure, abridged:
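Spike frequency (spikes/recording length, averaged over active electrodes) was recorded on days 5, 7, 9 and 12 and collapsed to AUC; rat cortical cultures received compound continuously over 12 days of network development.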

The nature of assay [3]: CCTE_Shafer_MEA_dev_per_burst_spike_percent: CCTE's Neural Network Formation Assay for Percent of Spikes in a Burst, Shafer Lab (AID 2284032).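 Further: fitted as a decrease in burst spike percentage below DMSO baseline.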 In a few lines:
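Value is trapezoidal AUC over recordings on days 5, 7, 9 and 12 of the well-mean fraction of spikes falling in single-electrode bursts; rat cortical cultures exposed continuously from plating, treatment renewed DIV 5 and 9, fitted downward against DMSO.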

The nature of assay [4]: CCTE_Shafer_MEA_dev_active_electrodes_number: CCTE's Neural Network Formation Assay for Number of Active Electrodes, Shafer Lab (AID 2284040; active means hit-call score of the fitted dose curve at least 0.9, where 1 is the maximum;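 further: potency for loss of active electrodes versus DMSO so lower counts are hits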). The procedure, abridged: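 Counts electrodes per well firing at least 5 spikes/min, recorded on days 5, 7, 9 and 12 in rat cortical cultures dosed continuously from plating (treatment refreshed DIV 5, 9). Value is the area under the curve over recordings, fitted downward relative to DMSO.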

Assay [5] is described as follows: CCTE_Shafer_MEA_dev_burst_rate: CCTE's Neural Network Formation Assay for Burst Rate, Shafer Lab (AID 2284042).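 Further: potency for loss of burst rate below DMSO control.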 In a few lines: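 Cells plated, treated day 0; recorded DIV 5, 7, 9, 12; fed and re-treated DIV 5, 9. Endpoint: bursts per recording time, active-electrode well mean, trapezoidal AUC, fitted in decreasing direction against DMSO baseline.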
The nature of assay [6]: CCTE_Shafer_MEA_dev_bursting_electrodes_number: CCTE's Neural Network Formation Assay for Number of Bursting Electrodes, Shafer Lab (AID 2284043; active means hit-call score of the fitted dose curve at least 0.9, where 1 is the maximum;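 further: potency is for loss of bursting electrodes relative to DMSO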). In a few lines:
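Number of electrodes reaching ≥1 burst every 2 min was recorded at DIV 5, 7, 9 and 12 and collapsed as trapezoidal area under the curve. Cultures were rat cortical neurons on MEA plates, dosed continuously from plating with medium and treatment refreshed on DIV 5 and 9.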

Assay [7] is described as follows: CCTE_Shafer_MEA_dev_burst_duration_mean: CCTE's Neural Network Formation Assay for Mean Burst Duration, Shafer Lab (AID 2284045).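 Further: curve fitted for loss meaning shorter burst duration than DMSO.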 The procedure, abridged: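 Mean single-electrode burst duration (first to last spike), averaged over bursting electrodes per well, then integrated as area-under-curve across recordings at days 5, 7, 9 and 12. Rat cortical cultures on MEAs, compound present from plating, refreshed at feeds.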

Assay [8] is described as follows: CCTE_Shafer_MEA_dev_interburst_interval_mean: CCTE's Neural Network Formation Assay for Mean Interburst Interval, Shafer Lab (AID 2284046).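 Further: curve fitted for decrease in interburst interval relative to DMSO.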 The procedure, abridged: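 Developing rat cortical networks on 48-well MEAs receive compound from the day of plating. Burst intervals from each active electrode are averaged per well, and AUC over the recording days is fitted in the negative direction against DMSO.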

Assay [9] can be described thus: CCTE_Shafer_MEA_dev_inter_network_spike_interval_mean: CCTE's Neural Network Formation Assay for Mean Inter-network Spike Interval, Shafer Lab (AID 2284047). The procedure, abridged:
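Rat cortical cultures, 1.5 x 10^5 cells/well on 48-well MEA plates; continuous exposure days 0–12, medium and compound refreshed DIV 5, 9. Mean time between consecutive network-spike peaks; AUC across DIV 5/7/9/12; DMSO baseline, negative fitting direction.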

The nature of assay [10]: CCTE_Shafer_MEA_dev_network_spike_number: CCTE's Neural Network Formation Assay for Number of Network Spikes, Shafer Lab (AID 2284048).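 Further: synchronized bursts across electrodes counted on days 5 7 9 12 and integrated as AUC; fit as a loss of signal meaning fewer network spikes than DMSO.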 In a few lines: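 Number of network spikes (coordinated firing across electrodes) recorded on days 5, 7, 9 and 12 and summarised as area under the curve. Rat cortical cultures on MEA, continuous compound exposure with full medium/treatment exchange at DIV 5 and 9.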

Assay [11] in a line: CCTE_Shafer_MEA_dev_network_spike_peak: CCTE's Neural Network Formation Assay for Mean Number of Electrodes in Network Spike, Shafer Lab (AID 2284049).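 Further: fitted for loss of signal meaning fewer electrodes in network spikes than DMSO.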 The procedure, abridged:
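Rat cortical primary culture, 1.5 x 10^5 cells/well, 48-well MEA (16 electrodes/well). Dosing day 0 through DIV 12, full media/compound exchange DIV 5, 9. AxIS adaptive spike detection; AUC over days 5/7/9/12; loss-of-signal vs DMSO.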

A short description of assay [12]: CCTE_Shafer_MEA_dev_spike_duration_mean: CCTE's Neural Network Formation Assay for Mean Spike Duration, Shafer Lab (AID 2284051).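 Further: potency for a decrease in mean network spike duration versus DMSO.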 The procedure, abridged: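 Readout is the average length of network spikes, clustered firing across electrodes, summed over DIV 5, 7, 9 and 12 as area under the curve. Neurons from rat cortex developed networks on MEA plates under continuous 12-day exposure.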

Assay [13] can be described thus: CCTE_Shafer_MEA_dev_network_spike_duration_std: CCTE's Neural Network Formation Assay for Standard Deviation of Network Spike Duration, Shafer Lab (AID 2284052).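 Further: hits are decreases in network spike duration SD versus DMSO vehicle.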 In a few lines:
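Read-out is the trapezoidal area-under-the-curve across recordings made on days 5, 7, 9 and 12, fitted in the negative direction against DMSO baseline. Neurons were primary rat cortical cells treated from day 0, with treatment renewed at each feed.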

Assay [14] in a line: CCTE_Shafer_MEA_dev_per_network_spike_spike_number_mean: CCTE's Neural Network Formation Assay for Mean Number of Spikes in a Network Spike, Shafer Lab (AID 2284053). In a few lines: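 Continuous twelve-day exposure of developing rat cortical networks grown over 16 microelectrodes per well; spontaneous firing is captured at four time points, and the per-network-spike spike number is integrated over development by trapezoidal AUC.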

Assay [15] in a line: CCTE_Shafer_MEA_dev_per_network_spike_spike_percent: CCTE's Neural Network Formation Assay for Percent of Spikes in a Network Spike, Shafer Lab (AID 2284054). In a few lines:
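Metric: fraction of spikes falling in a 0.05 s window at network-spike peaks. Recordings were made on days 5, 7, 9 and 12 and collapsed by trapezoidal AUC. Cultures were rat cortical neurons on MEA plates, dosed continuously from plating, re-dosed at media changes.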

The nature of assay [16]: CCTE_Shafer_MEA_dev_LDH: CCTE's Lactate Dehydrogenase Assay for Cytotoxicity in the Neural Network Formation Assay, Shafer Lab (AID 2284068; active means hit-call score of the fitted dose curve at least 0.9, where 1 is the maximum;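 further: exposure for twelve days from plating with re-dosing on DIV 5 and 9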). The procedure, abridged:
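Cytotoxicity companion to network-formation recordings: rat cortical neurons received compound over 12 days of development, re-dosed at DIV 5 and 9 feeds. Viability was inferred from LDH enzyme activity relative to DMSO.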

The nature of assay [17]: CCTE_Shafer_MEA_dev_AB: CCTE's Alamar Blue Assay for Cytotoxicity in the Neural Network Formation Assay, Shafer Lab (AID 2284083; active means hit-call score of the fitted dose curve at least 0.9, where 1 is the maximum;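 further: resazurin reduction fluorescence as viability of cultured neurons; twelve days of exposure from plating with re-dosing on DIV 5 and 9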). In a few lines:
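Fluorescent resazurin reduction serves as the viability read-out, with DMSO as negative control and baseline. Cells were primary rat cortical neurons grown on MEA plates and dosed from day 0 to day 12, treatment renewed on DIV 5 and 9.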
(The colour change of resazurin is a common sign of viable cells or microbes.)

A short description of assay [18]: CCTE_Shafer_MEA_dev_mutual_information_norm: CCTE's Neural Network Formation Assay for Mutual Information Normalization, Shafer Lab (AID 2284091).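 Further: mutual information between electrodes summarised as area under curve across four recording days; potency is for a decrease in mutual information relative to DMSO.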 In a few lines: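 Shared information across electrodes, tracked on days 5, 7, 9 and 12 of network development and collapsed as trapezoidal area under the curve. Rat cortical cultures were treated continuously from plating, with treatment renewed at feeds on DIV 5 and 9; DMSO baseline, negative-direction fit.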

Assay [19] can be described thus: CCTE_Mundy_HCI_Cortical_Synap_Neur_Matur_NeuriteSpotCountPerNeuriteLength: CCTE's Synaptogenesis and Neurite Maturation Assay in rat cortical cells for Neurite Spot Count per Neurite Length, Mundy Lab (AID 2284210). The procedure, abridged:
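Synaptophysin spots per unit neurite length, measured by automated imaging of MAP2/synaptophysin/Hoechst-stained neurons. Cultures from rat cortex received chemical at DIV 7 with media change through DIV 12; glial growth arrested by AraC at DIV 5; DMSO baseline.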

Assay [20] is described as follows: CCTE_Mundy_HCI_Cortical_NOG_NeuriteLength: CCTE's Neurite Outgrowth Assay in rat cortical cells for Neurite Length, Mundy Lab (AID 2284213).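 Further: neurites imaged about 48 to 50 h after chemical exposure began.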 The procedure, abridged:
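First, rat primary cortical cells were plated and, 2 h later, given test chemical as a 1/10 dilution. Finally, βIII-tubulin immunostaining enabled automated imaging of neurite length.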

A short description of assay [21]: CCTE_Mundy_HCI_Cortical_Synap_Neur_Matur_NeuriteLength: CCTE's Synaptogenesis and Neurite Maturation Assay in rat cortical cells for Neurite Length, Mundy Lab (AID 2284214). In a few lines: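 Neurite length quantified by automated high-content imaging of MAP2, synaptophysin and Hoechst staining. Rat cortical cells received chemical from DIV 7 to DIV 12 […], glial growth arrested by AraC at DIV 5; DMSO baseline.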

Assay [22] is described as follows: CCTE_Mundy_HCI_Cortical_Synap_Neur_Matur_SynapseCount: CCTE's Synaptogenesis and Neurite Maturation Assay in rat cortical cells for Synapse Count, Mundy Lab (AID 2284218). In a few lines:
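High-content imaging of synaptophysin puncta per MAP2-positive neuron (Hoechst nuclei) in rat cortical cells exposed DIV 7–12 after glial arrest with AraC at DIV 5; decrease relative to DMSO scored.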

Assay [23] in a line: CCTE_Mundy_HCI_hN2_NOG_NeuriteCount: CCTE's Neurite Outgrowth Assay in human hN2 cells for Neurite Count, Mundy Lab (AID 2284219; active means hit-call score of the fitted dose curve at least 0.9, where 1 is the maximum). In a few lines: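 In this morphology assay, hNP1-derived neurons received test chemical 2 h post-plating and were fixed two days later in warm paraformaldehyde/sucrose containing Hoechst 33342. Neurites, labelled by rabbit anti-βIII-tubulin (1:800) and Alexa Fluor-488 (1:500), were counted automatically.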

The nature of assay [24]: CCTE_Mundy_HCI_hN2_NOG_NeuronCount: CCTE's Neurite Outgrowth Assay in human hN2 cells for Neuron Count, Mundy Lab (AID 2284221; active means hit-call score of the fitted dose curve at least 0.9, where 1 is the maximum). In a few lines: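 Read-out is the number of betaIII-tubulin-positive neurons imaged by automated high-content analysis, with DMSO as negative control.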
Assay [25] can be described thus: CCTE_Mundy_HCI_Cortical_Synap_Neur_Matur_CellBodySpotCount: CCTE's Synaptogenesis and Neurite Maturation Assay in rat cortical cells for Cell Body Spot Count, Mundy Lab (AID 2284223). The procedure, abridged:
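Rat primary cortical cultures received AraC at DIV 5 to arrest glia, were dosed with chemical at DIV 7 with media change, and were fixed at DIV 12 (288.33 h). Synaptophysin puncta on MAP2-positive cell bodies per neuron were counted by high-content imaging versus DMSO.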

Assay [26] is described as follows: CCTE_Mundy_HCI_Cortical_NOG_NeuronCount: CCTE's Neurite Outgrowth Assay in rat cortical cells for Neuron Count, Mundy Lab (AID 2284236; active means hit-call score of the fitted dose curve at least 0.9, where 1 is the maximum;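 further: neurons counted by imaging betaIII-tubulin and Hoechst stained cortical cells; cells exposed to compound for about 48 hours before fixation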). In a few lines:
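Read-out: neuron number by high-content imaging of betaIII-tubulin (Alexa Fluor-488) and Hoechst-labelled rat primary cortical cells.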

Assay [27] in a line: CCTE_Mundy_HCI_hNP1_Casp3_7: CCTE's Caspase-Glo 3/7 Assay in human neuroprogenitor cells for Apoptosis, Mundy Lab (AID 2284240). In a few lines:
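Apoptosis is scored by activated caspase-3/7 luminescence in WA09-derived neural progenitor cells, measured 26.5 h after chemical dosing. Values represent gain of signal relative to DMSO vehicle.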

A short description of assay [28]: CCTE_Mundy_HCI_Cortical_Synap_Neur_Matur_NeuronCount: CCTE's Synaptogenesis and Neurite Maturation Assay in rat cortical cells for Neuron Count, Mundy Lab (AID 2284242; active means hit-call score of the fitted dose curve at least 0.9, where 1 is the maximum;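 further: hits reduce neuron count versus DMSO baseline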). The procedure, abridged: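 Neuron counts come from automated high-content imaging of Hoechst nuclei and MAP2/synaptophysin immunostaining at DIV 12, with loss of signal judged against DMSO. Cultures of rat cortical cells had glial growth arrested by AraC at DIV 5; chemical exposure began DIV 7.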

Results filed as inconclusive are left out. Active and inactive are the calls of the source. How the source made its calls, unless noted: active means hit-call score of the fitted dose curve at least 0.9, where 1 is the maximum; inactive means score below 0.9.

Regarding `O=S(=O)(Cl)C(F)(F)C(F)(F)C(F)(F)C(F)(F)C(F)(F)C(F)(F)C(F)(F)C(F)(F)F`, in assay [1], the result was inactive.
`[CH3][Sn]([CH3])[CH3]`: the AC50 (in general, the concentration giving half of the maximal activity seen) in assay [2] is 571 nM (active); in [3] it was 1.62 µM (active); in assay [4], 212 nM (active); in assay [5], 559 nM (active); in assay [6] it was 245 nM (active); in [7], 992 nM (active). Besides, the AC50 is 2.36 µM (active) in assay [8]; 94.4 nM (active) in assay [10]; 224 nM (active) in [11]; 151 nM (active) in assay [12]; 77.3 nM (active) in assay [13]; 222 nM (active) in assay [14]. Moreover, the AC50 is 221 nM (active) in assay [15]; 174 nM (active) in assay [16]; 1.58 µM (active) in [17]; 221 nM (active) in [18]; 1.78 µM (active) in [20]; 2.41 µM (active) in assay [21]. Further, the concentration at half-maximal activity (AC50) is 1.79 µM (active) in assay [22], 5 µM (active) in assay [27] and 1.67 µM (active) in assay [28]. Also, the compound was classed as inactive in assay [9], in assay [19], in assay [23], in assay [24], in [25] and in assay [26].

These data come from PubChem BioAssay (EPA / NIEHS).
